PubChem BioAssay AID1159580 (chemical genetic matrix, 2015)
About 2,000 (36%) of roughly 5,500 compounds were called active. About 18% were inconclusive and are not listed. Rule as the data show it: active = normalized growth mostly below about 0.91 (no sharp cut-off); inconclusive = no clear call, values can overlap the other calls; inactive = mostly above about 0.92. The list shows a part of the results.

Test: chemical genetic growth profiling, strain panel (AID 1159580);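 also: tested at 20 µM; growth read once vehicle control cultures reached saturation at 30 °C; 1 = growth at the plate median or of vehicle wells; lower values mean less growth of the strain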
Settings: growth OD

Measured: normalized growth

CCC(=O)c1ccc2c(c1)N(CC(C)N(C)C)c1ccccc1S2 (configuration not stated)
inactive: S. cerevisiae deletion strains, locus YAL013W, strain DEP1, stronger effect = lower value 0.983 | S. cerevisiae deletion strains, locus YBR021W, strain FUR4, stronger effect = lower value 0.88 | S. cerevisiae deletion strains, locus YBR229C, strain ROT2, stronger effect = lower value 0.994 | S. cerevisiae deletion strains, locus YCL029C, strain bik1, stronger effect = lower value 1.02 | S. cerevisiae deletion strains, locus YDL035C, strain GPR1, stronger effect = lower value 0.979 | S. cerevisiae deletion strains, locus YDL074C, strain BRE1, stronger effect = lower value 0.95 | S. cerevisiae deletion strains, locus YDL101C, strain DUN1, stronger effect = lower value 0.986 | S. cerevisiae deletion strains, locus YDL134C, strain PPH21, stronger effect = lower value 0.96 | S. cerevisiae deletion strains, locus YDL185W, strain tfp1, stronger effect = lower value 0.995 | S. cerevisiae deletion strains, locus YDL192W, strain arf1, stronger effect = lower value 1.01 | S. cerevisiae deletion strains, locus YDR101C, strain arx1, stronger effect = lower value 1.01 | S. cerevisiae deletion strains, locus YDR162C, strain NBP2, stronger effect = lower value 0.988 | S. cerevisiae deletion strains, locus YDR318W, strain mcm21, stronger effect = lower value 0.994 | S. cerevisiae deletion strains, locus YDR388W, stronger effect = lower value 1 | S. cerevisiae deletion strains, locus YDR502C, strain sam2, stronger effect = lower value 0.986 | S. cerevisiae deletion strains, locus YEL061C, strain CIN8, stronger effect = lower value 0.998 | S. cerevisiae deletion strains, locus YER110C, stronger effect = lower value 1.02 | S. cerevisiae deletion strains, locus YER155C, strain BEM2, stronger effect = lower value 0.989 | S. cerevisiae deletion strains, locus YER167W, strain BCK2, stronger effect = lower value 0.998 | S. cerevisiae deletion strains, locus YGL078C, strain dbp3, stronger effect = lower value 1.01 | S. cerevisiae deletion strains, locus YGL086W, strain mad1, stronger effect = lower value 0.99 | S. cerevisiae deletion strains, locus YGL248W, strain PDE1, stronger effect = lower value 0.966 | S. cerevisiae deletion strains, locus YGR078C, strain PAC10, stronger effect = lower value 0.992 | S. cerevisiae deletion strains, locus YGR135W, strain pre9, stronger effect = lower value 0.97 | S. cerevisiae deletion strains, locus YGR229C, strain SMI1, stronger effect = lower value 0.949 | S. cerevisiae deletion strains, locus YGR252W, strain gcn5, stronger effect = lower value 0.806 | S. cerevisiae deletion strains, locus YHR030C, strain SLT2, stronger effect = lower value 0.997 | S. cerevisiae deletion strains, locus YHR079C, strain IRE1 (second series), stronger effect = lower value 1.01 | S. cerevisiae deletion strains, locus YHR094C, strain hxt1, stronger effect = lower value 1.02 | S. cerevisiae deletion strains, locus YHR129C, strain ARP1, stronger effect = lower value 0.993 | S. cerevisiae deletion strains, locus YHR200W, strain rpn10, stronger effect = lower value 1 | S. cerevisiae deletion strains, locus YIL066C, strain RNR3, stronger effect = lower value 0.985 | S. cerevisiae deletion strains, locus YIL073C, strain SPO22, stronger effect = lower value 1.01 | S. cerevisiae deletion strains, locus YIL125W, strain kgd1, stronger effect = lower value 1.01 | S. cerevisiae deletion strains, locus YIR030C, strain dcg1, stronger effect = lower value 1.01 | S. cerevisiae deletion strains, locus YJL095W, strain BCK1, stronger effect = lower value 0.889 | S. cerevisiae deletion strains, locus YJL134W, strain LCB3, stronger effect = lower value 0.996 | S. cerevisiae deletion strains, locus YJL168C, strain set2, stronger effect = lower value 1 | S. cerevisiae deletion strains, locus YJL187C, strain SWE1 (second series), stronger effect = lower value 0.99 | S. cerevisiae deletion strains, locus YJR043C, strain POL32, stronger effect = lower value 0.96 | S. cerevisiae deletion strains, locus YJR075W, strain HOC1, stronger effect = lower value 0.99 | S. cerevisiae deletion strains, locus YKL009W, strain mrt4, stronger effect = lower value 0.999 | S. cerevisiae deletion strains, locus YKL068W, stronger effect = lower value 0.999 | S. cerevisiae deletion strains, locus YKL085W, strain MDH1 (second series), stronger effect = lower value 0.999 | S. cerevisiae deletion strains, locus YKL085W, strain MDH1, stronger effect = lower value 0.999 | S. cerevisiae deletion strains, locus YKL190W, strain CNB1, stronger effect = lower value 0.99 | S. cerevisiae deletion strains, locus YKR001C, strain vps1, stronger effect = lower value 0.967 | S. cerevisiae deletion strains, locus YLR039C, strain RIC1, stronger effect = lower value 1.3 | S. cerevisiae deletion strains, locus YLR058C, strain SHM2, stronger effect = lower value 0.985 | S. cerevisiae deletion strains, locus YLR102C, strain apc9, stronger effect = lower value 1.02 | S. cerevisiae deletion strains, locus YLR262C, strain YPT6, stronger effect = lower value 1.35 | S. cerevisiae deletion strains, locus YLR268W, strain sec22, stronger effect = lower value 0.986 | S. cerevisiae deletion strains, locus YLR330W, strain CHS5, stronger effect = lower value 0.996 | S. cerevisiae deletion strains, locus YLR342W, strain FKS1 (second series), stronger effect = lower value 0.921 | S. cerevisiae deletion strains, locus YLR371W, strain rom2, stronger effect = lower value 1.03 | S. cerevisiae deletion strains, locus YLR418C, strain cdc73, stronger effect = lower value 0.9 | S. cerevisiae deletion strains, locus YML016C, strain PPZ1, stronger effect = lower value 0.994 | S. cerevisiae deletion strains, locus YML032C, strain rad52, stronger effect = lower value 0.982 | S. cerevisiae deletion strains, locus YML124C, strain tub3, stronger effect = lower value 1.01 | S. cerevisiae deletion strains, locus YMR078C, strain ctf18, stronger effect = lower value 1.01 | S. cerevisiae deletion strains, locus YMR223W, strain ubp8, stronger effect = lower value 0.963 | S. cerevisiae deletion strains, locus YMR263W, strain SAP30, stronger effect = lower value 0.973 | S. cerevisiae deletion strains, locus YMR307W, strain GAS1, stronger effect = lower value 1.01 | S. cerevisiae deletion strains, locus YNL067W, strain RPL9B, stronger effect = lower value 0.99 | S. cerevisiae deletion strains, locus YNL153C, strain GIM3, stronger effect = lower value 0.98 | S. cerevisiae deletion strains, locus YNL233W, strain BNI4, stronger effect = lower value 0.951 | S. cerevisiae deletion strains, locus YNL250W, strain rad50, stronger effect = lower value 1.01 | S. cerevisiae deletion strains, locus YNL271C, strain bni1, stronger effect = lower value 1.01 | S. cerevisiae deletion strains, locus YNL298W, strain CLA4, stronger effect = lower value 1.01 | S. cerevisiae deletion strains, locus YNL307C, strain MCK1, stronger effect = lower value 0.996 | S. cerevisiae deletion strains, locus YNR052C, strain pop2, stronger effect = lower value 1 | S. cerevisiae deletion strains, locus YOL006C, strain TOP1, stronger effect = lower value 0.852 | S. cerevisiae deletion strains, locus YOL012C, strain htz1 0.881 | S. cerevisiae deletion strains, locus YOL147C, strain pex11, stronger effect = lower value 1.01 | S. cerevisiae deletion strains, locus YOR061W, strain CKA2, stronger effect = lower value 0.999 | S. cerevisiae deletion strains, locus YOR069W, strain VPS5, stronger effect = lower value 0.996 | S. cerevisiae deletion strains, locus YOR136W, strain idh2, stronger effect = lower value 1 | S. cerevisiae deletion strains, locus YOR144C, strain elg1, stronger effect = lower value 1.01 | S. cerevisiae deletion strains, locus YOR184W, strain ser1, stronger effect = lower value 1.01 | S. cerevisiae deletion strains, locus YOR316C, strain cot1, stronger effect = lower value 1.02 | S. cerevisiae deletion strains, locus YPL055C, strain LGE1, stronger effect = lower value 0.949 | S. cerevisiae deletion strains, locus YPR119W, strain clb2, stronger effect = lower value 1.01 | S. cerevisiae deletion strains, locus YPR141C, strain kar3, stronger effect = lower value 1.01 | S. cerevisiae deletion strains, locus YPR163C, strain tif3, stronger effect = lower value 1 | S. cerevisiae deletion strains, locus YPR167C, strain met16, stronger effect = lower value 1.02 | S. cerevisiae deletion strains, strain wtn01, stronger effect = lower value 0.99 | S. cerevisiae strains, strain wild type, stronger effect = lower value 0.991
